Columns and labels:
Experiment in all cases: PBM; 200 nM protein, PBS
Conditions in all cases: dsDNA, one strand shown
HOXB9 [1] = biological target: HOXB9 (Homo sapiens, UniProt P17482 171-250, T197M)
HOXC9 [2] = biological target: HOXC9 (Homo sapiens, UniProt P31274 178-260, K195R)
HOXC10 [3] = biological target: HOXC10 (Homo sapiens, UniProt Q9NYD6 254-340)
HOXB9 [4] = biological target: HOXB9 (Homo sapiens, UniProt P17482 171-250)
HOXC9 [5] = biological target: HOXC9 (Homo sapiens, UniProt P31274 178-260)
HOXC9 (Homo sapiens, UniProt P31274 178-260), sequence (P31274 178-260): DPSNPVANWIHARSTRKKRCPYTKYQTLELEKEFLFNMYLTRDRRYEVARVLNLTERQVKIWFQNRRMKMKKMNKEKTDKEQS

HOXD13 [6] = biological target: HOXD13 (Homo sapiens, UniProt P35453 263-343, T313R)
HOXD13 (Homo sapiens, UniProt P35453 263-343, T313R), sequence (P35453 263-343 T313R): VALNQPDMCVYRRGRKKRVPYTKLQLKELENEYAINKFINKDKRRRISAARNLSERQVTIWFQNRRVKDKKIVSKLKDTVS

HOXC9 [7] = biological target: HOXC9 (Homo sapiens, UniProt P31274 178-260, R193K)
HOXC9 (Homo sapiens, UniProt P31274 178-260, R193K), sequence (P31274 178-260 R193K): as the sequence (P31274 178-260) above, with R16K counted along it

HOXD13 [8] = biological target: HOXD13 (Homo sapiens, UniProt P35453 263-343)
HOXD13 (Homo sapiens, UniProt P35453 263-343), sequence (P35453 263-343): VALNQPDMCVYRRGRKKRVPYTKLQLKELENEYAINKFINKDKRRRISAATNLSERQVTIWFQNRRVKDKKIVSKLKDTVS

HOXC10 [9] = biological target: HOXC10 (Homo sapiens, UniProt Q9NYD6 254-340, K271E)
HOXC10 (Homo sapiens, UniProt Q9NYD6 254-340, K271E), sequence (Q9NYD6 254-340 K271E): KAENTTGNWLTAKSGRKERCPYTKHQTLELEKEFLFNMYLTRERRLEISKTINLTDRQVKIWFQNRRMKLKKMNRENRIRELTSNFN

HOXD13 [10] = biological target: HOXD13 (Homo sapiens, UniProt P35453 263-343, T313A)
HOXD13 (Homo sapiens, UniProt P35453 263-343, T313A), sequence (P35453 263-343 T313A): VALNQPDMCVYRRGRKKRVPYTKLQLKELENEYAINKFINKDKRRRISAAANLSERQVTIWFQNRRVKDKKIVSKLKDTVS

HOXB9 [11] = biological target: HOXB9 (Homo sapiens, UniProt P17482 171-250, R186Q)
HOXB9 (Homo sapiens, UniProt P17482 171-250, R186Q), sequence (P17482 171-250 R186Q): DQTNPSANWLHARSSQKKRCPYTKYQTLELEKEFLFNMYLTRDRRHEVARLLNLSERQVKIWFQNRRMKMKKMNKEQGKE

HOXC9 [12] = biological target: HOXC9 (Homo sapiens, UniProt P31274 178-260, R222W)
HOXC9 (Homo sapiens, UniProt P31274 178-260, R222W), sequence (P31274 178-260 R222W): as the sequence (P31274 178-260) above, with R45W counted along it

MSX2 [13] = biological target: MSX2 (Homo sapiens, UniProt P35548 130-214)
MSX2 (Homo sapiens, UniProt P35548 130-214), sequence (P35548 130-214): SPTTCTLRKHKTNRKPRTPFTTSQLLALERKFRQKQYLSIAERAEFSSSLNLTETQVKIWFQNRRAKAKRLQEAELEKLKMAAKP

MSX2 [14] = biological target: MSX2 (Homo sapiens, UniProt P35548 130-214, F161Y)
MSX2 (Homo sapiens, UniProt P35548 130-214, F161Y), sequence (P35548 130-214 F161Y): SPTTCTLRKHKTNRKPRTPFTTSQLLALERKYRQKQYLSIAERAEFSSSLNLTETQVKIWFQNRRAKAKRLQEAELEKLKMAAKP

HOXC9 (Homo sapiens, UniProt P31274 178-260, K195R), sequence (P31274 178-260 K195R): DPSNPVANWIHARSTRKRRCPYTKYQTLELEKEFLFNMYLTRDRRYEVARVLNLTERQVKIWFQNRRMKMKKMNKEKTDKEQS
HOXC10 (Homo sapiens, UniProt Q9NYD6 254-340), sequence (Q9NYD6 254-340): as the sequence (Q9NYD6 254-340 K271E) above, with E18K counted along it
HOXB9 (Homo sapiens, UniProt P17482 171-250, T197M), sequence (P17482 171-250 T197M): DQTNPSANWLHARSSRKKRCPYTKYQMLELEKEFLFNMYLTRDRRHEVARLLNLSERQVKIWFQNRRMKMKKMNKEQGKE
HOXB9 (Homo sapiens, UniProt P17482 171-250), sequence (P17482 171-250): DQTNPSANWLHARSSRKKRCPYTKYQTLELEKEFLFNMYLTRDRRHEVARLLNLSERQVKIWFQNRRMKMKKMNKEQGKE

Sequence	binding signal (HOXB9 [1])	binding signal (HOXC9 [2])	binding signal (HOXC10 [3])	binding signal (HOXB9 [4])	binding signal (HOXC9 [5])	binding signal (HOXD13 [6])	binding signal (HOXC9 [7])	binding signal (HOXD13 [8])	binding signal (HOXC10 [9])	binding signal (HOXD13 [10])	binding signal (HOXB9 [11])	binding signal (HOXC9 [12])	binding signal (MSX2 [13])	binding signal (MSX2 [14])
ATCATAAA	9.69 upbm affinity estimate (log intensity, higher = more binding, comparable within an allelic series)	12.7 upbm affinity estimate (log intensity, higher = more binding, comparable within an allelic series)	12.5 upbm affinity estimate (log intensity, higher = more binding, comparable within an allelic series)	11.9 upbm affinity estimate (log intensity, higher = more binding, comparable within an allelic series)	12.8 upbm affinity estimate (log intensity, higher = more binding, comparable within an allelic series)	10.8 upbm affinity estimate (log intensity, higher = more binding, comparable within an allelic series)	12.7 upbm affinity estimate (log intensity, higher = more binding, comparable within an allelic series)	11.8 upbm affinity estimate (log intensity, higher = more binding, comparable within an allelic series)	11.8 upbm affinity estimate (log intensity, higher = more binding, comparable within an allelic series)	11.8 upbm affinity estimate (log intensity, higher = more binding, comparable within an allelic series)	11.7 upbm affinity estimate (log intensity, higher = more binding, comparable within an allelic series)	10.9 upbm affinity estimate (log intensity, higher = more binding, comparable within an allelic series)	–	–
CTATAAAA	9.77 upbm affinity estimate (log intensity, higher = more binding, comparable within an allelic series)	12.8 upbm affinity estimate (log intensity, higher = more binding, comparable within an allelic series)	12.4 upbm affinity estimate (log intensity, higher = more binding, comparable within an allelic series)	12.2 upbm affinity estimate (log intensity, higher = more binding, comparable within an allelic series)	12.9 upbm affinity estimate (log intensity, higher = more binding, comparable within an allelic series)	11.1 upbm affinity estimate (log intensity, higher = more binding, comparable within an allelic series)	12.8 upbm affinity estimate (log intensity, higher = more binding, comparable within an allelic series)	12.4 upbm affinity estimate (log intensity, higher = more binding, comparable within an allelic series)	11.7 upbm affinity estimate (log intensity, higher = more binding, comparable within an allelic series)	12.2 upbm affinity estimate (log intensity, higher = more binding, comparable within an allelic series)	11.9 upbm affinity estimate (log intensity, higher = more binding, comparable within an allelic series)	11.4 upbm affinity estimate (log intensity, higher = more binding, comparable within an allelic series)	–	–
ATCGTAAA	9.78 upbm affinity estimate (log intensity, higher = more binding, comparable within an allelic series)	12.6 upbm affinity estimate (log intensity, higher = more binding, comparable within an allelic series)	12.7 upbm affinity estimate (log intensity, higher = more binding, comparable within an allelic series)	11.9 upbm affinity estimate (log intensity, higher = more binding, comparable within an allelic series)	12.9 upbm affinity estimate (log intensity, higher = more binding, comparable within an allelic series)	10.9 upbm affinity estimate (log intensity, higher = more binding, comparable within an allelic series)	12.6 upbm affinity estimate (log intensity, higher = more binding, comparable within an allelic series)	12.1 upbm affinity estimate (log intensity, higher = more binding, comparable within an allelic series)	12.1 upbm affinity estimate (log intensity, higher = more binding, comparable within an allelic series)	11.8 upbm affinity estimate (log intensity, higher = more binding, comparable within an allelic series)	11.4 upbm affinity estimate (log intensity, higher = more binding, comparable within an allelic series)	10.8 upbm affinity estimate (log intensity, higher = more binding, comparable within an allelic series)	–	–
GTCGTTAA	10 upbm affinity estimate (log intensity, higher = more binding, comparable within an allelic series)	12.6 upbm affinity estimate (log intensity, higher = more binding, comparable within an allelic series)	12.5 upbm affinity estimate (log intensity, higher = more binding, comparable within an allelic series)	11.8 upbm affinity estimate (log intensity, higher = more binding, comparable within an allelic series)	12.8 upbm affinity estimate (log intensity, higher = more binding, comparable within an allelic series)	–	12.6 upbm affinity estimate (log intensity, higher = more binding, comparable within an allelic series)	–	12.4 upbm affinity estimate (log intensity, higher = more binding, comparable within an allelic series)	–	11.3 upbm affinity estimate (log intensity, higher = more binding, comparable within an allelic series)	10.6 upbm affinity estimate (log intensity, higher = more binding, comparable within an allelic series)	–	–
ATAAAACA	9.83 upbm affinity estimate (log intensity, higher = more binding, comparable within an allelic series)	12.4 upbm affinity estimate (log intensity, higher = more binding, comparable within an allelic series)	12.2 upbm affinity estimate (log intensity, higher = more binding, comparable within an allelic series)	11.8 upbm affinity estimate (log intensity, higher = more binding, comparable within an allelic series)	12.5 upbm affinity estimate (log intensity, higher = more binding, comparable within an allelic series)	10.7 upbm affinity estimate (log intensity, higher = more binding, comparable within an allelic series)	12.5 upbm affinity estimate (log intensity, higher = more binding, comparable within an allelic series)	11.9 upbm affinity estimate (log intensity, higher = more binding, comparable within an allelic series)	11.6 upbm affinity estimate (log intensity, higher = more binding, comparable within an allelic series)	11.6 upbm affinity estimate (log intensity, higher = more binding, comparable within an allelic series)	11.5 upbm affinity estimate (log intensity, higher = more binding, comparable within an allelic series)	11.1 upbm affinity estimate (log intensity, higher = more binding, comparable within an allelic series)	–	–
ACATAAAA	9.85 upbm affinity estimate (log intensity, higher = more binding, comparable within an allelic series)	12.8 upbm affinity estimate (log intensity, higher = more binding, comparable within an allelic series)	12.5 upbm affinity estimate (log intensity, higher = more binding, comparable within an allelic series)	12.3 upbm affinity estimate (log intensity, higher = more binding, comparable within an allelic series)	13 upbm affinity estimate (log intensity, higher = more binding, comparable within an allelic series)	–	12.9 upbm affinity estimate (log intensity, higher = more binding, comparable within an allelic series)	–	12 upbm affinity estimate (log intensity, higher = more binding, comparable within an allelic series)	–	12 upbm affinity estimate (log intensity, higher = more binding, comparable within an allelic series)	11.3 upbm affinity estimate (log intensity, higher = more binding, comparable within an allelic series)	11.3 upbm affinity estimate (log intensity, higher = more binding, comparable within an allelic series)	11.1 upbm affinity estimate (log intensity, higher = more binding, comparable within an allelic series)
TCGTAAAA	9.97 upbm affinity estimate (log intensity, higher = more binding, comparable within an allelic series)	13.1 upbm affinity estimate (log intensity, higher = more binding, comparable within an allelic series)	12.8 upbm affinity estimate (log intensity, higher = more binding, comparable within an allelic series)	12.6 upbm affinity estimate (log intensity, higher = more binding, comparable within an allelic series)	13.2 upbm affinity estimate (log intensity, higher = more binding, comparable within an allelic series)	11.1 upbm affinity estimate (log intensity, higher = more binding, comparable within an allelic series)	13 upbm affinity estimate (log intensity, higher = more binding, comparable within an allelic series)	12.3 upbm affinity estimate (log intensity, higher = more binding, comparable within an allelic series)	12.3 upbm affinity estimate (log intensity, higher = more binding, comparable within an allelic series)	12.2 upbm affinity estimate (log intensity, higher = more binding, comparable within an allelic series)	12 upbm affinity estimate (log intensity, higher = more binding, comparable within an allelic series)	11.3 upbm affinity estimate (log intensity, higher = more binding, comparable within an allelic series)	–	–

Reference: paper PMC11006913
